# Test results reported in the supplement of paper PMC10477191.
# ± gives the standard deviation of the averaged measurements.
# Test system: Drosophila virilis antennal basiconic sensillum AB4
# Assay: odor-evoked OSN spike response (post minus pre-stimulus); higher = stronger neuronal excitation
# Conditions: odor dilution: 10^-4
# Protocol: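 Single sensillum recordings from antennal basiconic sensilla of D. virilis. A 500 ms pulse of odorant (10^-4 in mineral oil or DMSO) was delivered; the response is the change in spike frequency between the 1 s pre- and post-stimulus windows (spikes/s).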
row,SMILES,odor-evoked OSN spike response [spikes/s]
1,C[C@H]1CCC[C@@]2(C)CCCC[C@]12O [geosmin],102 ± 21
